The full data set covers some 8,800 targets. This sample favours those with a hit. About 0.5% of all pairs of compound and target were hits. A number with no mark means an inactive call.
Experiments:
Experiment in all cases: log2 fold change, soluble protein after heating vs DMSO (PISA); higher = thermal stabilisation; K562 lysate, 10 uM; active = over 0.2 and 3.5 SD of the protein, either way, in both replicates (recomputed)
erlotinib = compound: C#Cc1cccc(Nc2ncnc3cc(OCCOC)c(OCCOC)cc23)c1 [erlotinib]
Summary of the method: (§1)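 K562 pellets were dounce-homogenised in PBS pH 7.4 with 1 mM MgCl2, and the crude extract at 1 mg/mL protein was treated with 10 μM compound for 30 min. Aliquots were heated for 3 min across 48°C-58°C, pooled, and brought to 0.5% NP-40 at 4°C; soluble protein was the supernatant after 21,000xg for 90 min. Soluble protein was quantified by TMTpro 16plex LC-MS/MS with channel sums equalised, and reported as log2 fold change in thermal stability against DMSO controls, with values from duplicates.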

[1] = compound: C/C(=N\NC(=O)C1=CC(=CC=C1)S(=O)(=O)N2CCOCC2)/C3=C(C=CC(=C3)Cl)O
Summary of the method: as §1

[2] = compound: C1=CC(=CC=C1C2=NC3=C(N2)C=C(C=C3)C(=O)N)OC4=CC=C(C=C4)Cl
Summary of the method: as §1

[3] = compound: C1=CC2=C(C=CC(=C2)/C=C\3/C(=O)NC(=NCC4=CC=CS4)S3)N=C1
Summary of the method: as §1

[4] = compound: C1=CC2=NC=CN=C2C=C1/C=C/3\C(=O)NC(=O)S3
Summary of the method: as §1

[5] = compound: C1=CC=C(C=C1)C2=NC(=C(N2)C3=CC=NC=C3)C4=CC(=C(C=C4)Cl)O
Summary of the method: as §1

[6] = compound: C1=CC=C2C(=C1)C3=NNC4=CC=CC(=C43)C2=O
Summary of the method: as §1

[7] = compound: C1CCN(C1)C(=O)NC2=CC=CC(=C2)NC3=NC=C(C(=N3)NCCC4=CN=CN4)Br
Summary of the method: as §1

[8] = compound: C1CN(CCC1(CC2=CC=C(C=C2)Cl)N)C3=NC=NC4=C3C=CN4
Summary of the method: as §1

IRAK-1-4 Inhibitor I = compound: C1COCCN1CCN2C3=CC=CC=C3N=C2NC(=O)C4=CC(=CC=C4)[N+](=O)[O-] [IRAK-1-4 Inhibitor I]
Summary of the method: as §1

ibrutinib = compound: C=CC(=O)N1CCC[C@@H](n2nc(-c3ccc(Oc4ccccc4)cc3)c3c(N)ncnc32)C1 [ibrutinib]
Summary of the method: as §1

[9] = compound: CC(=O)c1cnc2ccc(-c3cc(Cl)c(O)c(Cl)c3)nc2c1N[C@H]1CC[C@H](CN(C)C)CC1
Summary of the method: as §1

ralimetinib = compound: CC(C)(C)Cn1c(N)nc2ccc(-c3[nH]c(C(C)(C)C)nc3-c3ccc(F)cc3)nc21 [ralimetinib]
Summary of the method: as §1

[10] = compound: CC(C)(O)CC(=O)NCCn1ccc2ncnc(Nc3ccc(Oc4cccc(C(F)(F)F)c4)c(Cl)c3)c21
Summary of the method: as §1

[11] = compound: CC(C)C1=C2N=C(C=C(N2N=C1)NCC3=CC=CC=C3)NCCCCCCN
Summary of the method: as §1

[12] = compound: CC1=C(C(CC(=O)N1)C2=CC=C(C=C2)C(F)(F)F)C(=O)NC3=C(C=C4C(=C3)C=NN4)F
Summary of the method: as §1

[13] = compound: CC1=C(C2=C(C=C1)C(=O)C3=CC=CC=C3N2CCCN)C
Summary of the method: as §1

[14] = compound: CC1=C(C=C(C=C1)NC(=O)C2=CC(=CC=C2)C(C)(C)C#N)NC3=CC4=C(C=C3)N=CN(C4=O)C
Summary of the method: as §1

[15] = compound: CC1=C(C=C(C=C1)NC(=O)C2=CC(=CC=C2)N(C)C)NC(=O)C3=CC=C(C=C3)O
Summary of the method: as §1

[16] = compound: CC1=CC=C(C=C1)SC2=C3C=C(SC3=CN=C2)C(=O)N
Summary of the method: as §1

UniProt P17706, sequence (P17706 whole entry, looked up): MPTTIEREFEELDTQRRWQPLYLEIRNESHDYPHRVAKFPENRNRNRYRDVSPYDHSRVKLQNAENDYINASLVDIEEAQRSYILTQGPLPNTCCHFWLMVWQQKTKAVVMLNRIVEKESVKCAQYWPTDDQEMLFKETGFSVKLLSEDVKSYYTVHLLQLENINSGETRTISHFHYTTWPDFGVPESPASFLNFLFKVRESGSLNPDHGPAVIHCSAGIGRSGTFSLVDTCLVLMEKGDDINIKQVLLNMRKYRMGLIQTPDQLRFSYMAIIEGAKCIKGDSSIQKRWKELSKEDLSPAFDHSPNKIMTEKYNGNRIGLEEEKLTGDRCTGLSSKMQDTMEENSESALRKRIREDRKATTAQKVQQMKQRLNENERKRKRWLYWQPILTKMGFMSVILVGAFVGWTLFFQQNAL
UniProt Q13362, sequence (Q13362 whole entry, looked up): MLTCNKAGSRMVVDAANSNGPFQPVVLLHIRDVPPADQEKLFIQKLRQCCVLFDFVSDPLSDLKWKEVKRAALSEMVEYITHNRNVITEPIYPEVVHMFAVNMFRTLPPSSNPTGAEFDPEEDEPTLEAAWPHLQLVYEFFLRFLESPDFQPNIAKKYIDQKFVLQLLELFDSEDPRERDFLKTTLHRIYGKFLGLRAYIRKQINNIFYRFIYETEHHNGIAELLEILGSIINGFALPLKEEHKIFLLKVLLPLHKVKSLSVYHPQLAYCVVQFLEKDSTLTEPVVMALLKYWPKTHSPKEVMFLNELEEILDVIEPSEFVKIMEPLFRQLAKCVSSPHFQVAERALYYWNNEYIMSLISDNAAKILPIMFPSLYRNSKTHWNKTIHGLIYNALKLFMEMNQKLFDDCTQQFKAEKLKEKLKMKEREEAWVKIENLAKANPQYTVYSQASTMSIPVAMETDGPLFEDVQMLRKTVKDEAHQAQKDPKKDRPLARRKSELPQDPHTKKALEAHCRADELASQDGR
UniProt P54278, sequence (P54278 whole entry, looked up): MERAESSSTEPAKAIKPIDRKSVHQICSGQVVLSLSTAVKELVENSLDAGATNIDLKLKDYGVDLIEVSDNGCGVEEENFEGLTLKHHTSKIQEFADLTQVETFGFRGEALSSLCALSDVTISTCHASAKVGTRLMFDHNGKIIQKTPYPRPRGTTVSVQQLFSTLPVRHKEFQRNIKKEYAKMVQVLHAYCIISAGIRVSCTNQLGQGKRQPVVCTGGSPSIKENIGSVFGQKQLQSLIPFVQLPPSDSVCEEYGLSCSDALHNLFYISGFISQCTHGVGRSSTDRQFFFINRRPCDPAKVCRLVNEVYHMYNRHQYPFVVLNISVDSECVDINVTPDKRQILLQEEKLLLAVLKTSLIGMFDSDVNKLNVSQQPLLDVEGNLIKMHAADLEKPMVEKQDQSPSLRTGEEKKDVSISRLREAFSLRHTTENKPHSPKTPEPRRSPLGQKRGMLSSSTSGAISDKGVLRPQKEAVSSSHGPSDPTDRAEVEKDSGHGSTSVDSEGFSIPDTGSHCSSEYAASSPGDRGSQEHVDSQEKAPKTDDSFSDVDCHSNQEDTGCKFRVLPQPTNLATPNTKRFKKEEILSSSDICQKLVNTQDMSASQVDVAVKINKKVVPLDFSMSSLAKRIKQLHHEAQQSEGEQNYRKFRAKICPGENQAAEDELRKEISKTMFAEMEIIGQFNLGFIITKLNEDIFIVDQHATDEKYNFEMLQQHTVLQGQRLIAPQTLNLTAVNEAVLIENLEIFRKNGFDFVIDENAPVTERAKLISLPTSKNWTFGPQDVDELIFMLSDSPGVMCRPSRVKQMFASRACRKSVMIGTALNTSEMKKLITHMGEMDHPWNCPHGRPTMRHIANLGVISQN
UniProt P15735, sequence (P15735 whole entry, looked up): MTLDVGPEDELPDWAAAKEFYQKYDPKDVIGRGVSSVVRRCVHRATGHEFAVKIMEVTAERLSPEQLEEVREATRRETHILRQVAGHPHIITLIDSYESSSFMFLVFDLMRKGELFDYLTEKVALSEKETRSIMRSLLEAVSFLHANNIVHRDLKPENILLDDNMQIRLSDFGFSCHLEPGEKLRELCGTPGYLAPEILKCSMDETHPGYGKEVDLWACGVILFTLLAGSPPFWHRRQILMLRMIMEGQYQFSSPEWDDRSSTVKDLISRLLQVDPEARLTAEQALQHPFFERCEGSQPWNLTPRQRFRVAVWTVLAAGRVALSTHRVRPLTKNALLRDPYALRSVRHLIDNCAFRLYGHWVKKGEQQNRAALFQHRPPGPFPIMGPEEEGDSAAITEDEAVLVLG
UniProt Q9H7Z7, sequence (Q9H7Z7 whole entry, looked up): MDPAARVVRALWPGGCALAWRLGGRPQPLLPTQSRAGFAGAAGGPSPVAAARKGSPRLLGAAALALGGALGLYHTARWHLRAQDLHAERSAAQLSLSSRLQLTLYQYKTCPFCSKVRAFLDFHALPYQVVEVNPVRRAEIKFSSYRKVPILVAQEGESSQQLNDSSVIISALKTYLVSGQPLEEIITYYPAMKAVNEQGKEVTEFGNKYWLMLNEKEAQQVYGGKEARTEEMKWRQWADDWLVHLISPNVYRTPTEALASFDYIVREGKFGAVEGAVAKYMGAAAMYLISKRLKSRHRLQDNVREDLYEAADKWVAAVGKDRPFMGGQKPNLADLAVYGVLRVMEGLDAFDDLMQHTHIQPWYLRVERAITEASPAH
UniProt Q8TCD6, sequence (Q8TCD6 whole entry, looked up): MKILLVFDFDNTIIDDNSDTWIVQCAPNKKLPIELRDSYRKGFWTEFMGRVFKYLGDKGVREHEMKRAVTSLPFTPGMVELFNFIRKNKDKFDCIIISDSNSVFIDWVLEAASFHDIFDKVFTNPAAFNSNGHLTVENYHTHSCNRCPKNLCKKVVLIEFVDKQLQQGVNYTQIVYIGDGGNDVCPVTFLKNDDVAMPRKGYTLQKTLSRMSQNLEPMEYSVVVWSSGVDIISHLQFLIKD
UniProt P41219, sequence (P41219 whole entry, looked up): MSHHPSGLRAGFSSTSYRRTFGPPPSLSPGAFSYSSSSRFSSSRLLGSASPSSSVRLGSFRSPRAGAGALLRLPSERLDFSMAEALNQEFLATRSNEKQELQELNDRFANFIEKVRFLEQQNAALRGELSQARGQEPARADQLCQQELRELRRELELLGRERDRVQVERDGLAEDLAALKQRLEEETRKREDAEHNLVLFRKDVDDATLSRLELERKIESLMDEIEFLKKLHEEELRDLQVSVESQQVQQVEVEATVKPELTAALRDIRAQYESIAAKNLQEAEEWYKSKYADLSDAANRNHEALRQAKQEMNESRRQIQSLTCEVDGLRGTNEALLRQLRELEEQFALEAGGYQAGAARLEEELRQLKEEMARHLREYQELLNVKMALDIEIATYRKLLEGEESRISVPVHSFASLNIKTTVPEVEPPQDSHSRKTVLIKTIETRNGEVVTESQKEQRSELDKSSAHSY
UniProt P0CAP2, sequence (P0CAP2 whole entry, looked up): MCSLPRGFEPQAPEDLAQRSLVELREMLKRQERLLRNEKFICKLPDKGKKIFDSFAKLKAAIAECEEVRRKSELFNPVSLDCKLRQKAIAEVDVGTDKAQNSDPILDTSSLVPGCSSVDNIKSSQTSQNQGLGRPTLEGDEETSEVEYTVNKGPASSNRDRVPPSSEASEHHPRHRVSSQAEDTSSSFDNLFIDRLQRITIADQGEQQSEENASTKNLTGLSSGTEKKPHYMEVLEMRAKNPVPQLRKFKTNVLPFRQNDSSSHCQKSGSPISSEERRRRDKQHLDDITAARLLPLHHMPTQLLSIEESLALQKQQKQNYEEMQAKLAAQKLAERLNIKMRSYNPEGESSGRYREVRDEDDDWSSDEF
UniProt P78395, sequence (P78395 whole entry, looked up): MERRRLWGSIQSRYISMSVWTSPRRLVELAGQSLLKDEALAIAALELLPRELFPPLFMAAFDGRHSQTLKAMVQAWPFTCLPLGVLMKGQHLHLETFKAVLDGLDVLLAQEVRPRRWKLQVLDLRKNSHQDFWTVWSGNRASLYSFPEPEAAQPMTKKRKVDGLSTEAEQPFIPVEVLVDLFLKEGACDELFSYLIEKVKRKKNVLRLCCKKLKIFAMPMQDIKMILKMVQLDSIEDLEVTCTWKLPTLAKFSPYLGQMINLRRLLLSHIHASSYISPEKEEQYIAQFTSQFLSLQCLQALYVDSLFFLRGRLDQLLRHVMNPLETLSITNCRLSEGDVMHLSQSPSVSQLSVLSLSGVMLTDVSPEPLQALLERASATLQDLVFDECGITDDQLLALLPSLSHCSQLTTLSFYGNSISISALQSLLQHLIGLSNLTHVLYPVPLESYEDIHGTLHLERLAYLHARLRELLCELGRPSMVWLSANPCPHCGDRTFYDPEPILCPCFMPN

Target | log2 fold change (erlotinib) | log2 fold change [1] | log2 fold change [2] | log2 fold change [3] | log2 fold change [4] | log2 fold change [5] | log2 fold change [6] | log2 fold change [7] | log2 fold change [8] | log2 fold change (IRAK-1-4 Inhibitor I) | log2 fold change (ibrutinib) | log2 fold change [9] | log2 fold change (ralimetinib) | log2 fold change [10] | log2 fold change [11] | log2 fold change [12] | log2 fold change [13] | log2 fold change [14] | log2 fold change [15] | log2 fold change [16]
POLD3 (UniProt Q15054) | 0.015 | 0.002 | -0.006 | -0.003 | -0.048 | 0.01 | -0.048 | -0.058 | -0.012 | -0.035 | 0.018 | 0.006 | -0.027 | -0.004 | 0.035 | 0.019 | -0.008 | -0.022 | -0.017 | -0.038
PHKG2 (UniProt P15735) | -0.106 | 0.062 | 0.04 | 0.075 | 0.104 | 0.022 | 0.231 | 0.045 | -0.011 | 0.036 | -0.099 | 0.168 | 0.003 | -0.011 | 0.03 | -0.029 | -0.018 | -0.018 | -0.004 | -0.027
PIK3R1 (UniProt P27986) | -0.027 | -0.4 | 0.008 | 0.069 | 0.348 (active) | 0.076 | 0.089 | -0.015 | 0 | 0.1 | -0.018 | 0.302 | -0.003 | -0.06 | -0.008 | -0.006 | 0.027 | -0.013 | -0.006 | 0.019
PTGES2 (UniProt Q9H7Z7) | 0.008 | 0.056 | -0.133 | 0.066 | -0.054 | 0.174 | 0.162 | 0.028 | -0.023 | 0.161 | -0.035 | -0.092 | -0.004 | 0.167 | 0.132 | -0.029 | -0.002 | 0.001 | -0.082 | 0.036
PRAME (UniProt P78395) | 0.02 | -0.056 | -0.001 | -0.027 | -0.037 | 0.013 | -0.043 | -0.004 | 0.007 | -0.008 | 0.009 | 0.029 | 0.003 | 0.005 | 0.011 | 0.015 | 0.003 | 0.006 | 0.008 | 0.002
PHOSPHO2 (UniProt Q8TCD6) | -0.018 | -0.225 | 0.046 | -0.032 | -0.027 | -0.002 | 0.072 | 0.224 | -0.16 | -0.014 | -0.01 | 0.039 | 0.003 | 0.035 | 0.012 | -0.017 | 0.018 | 0.006 | 0.048 | 0.056
PPP2R5C isoform 5 (UniProt Q13362) | -0.013 | -0.025 | -0.009 | -0.025 | 0.016 | -0.002 | -0.039 | 0.01 | 0.027 | 0.013 | -0.002 | 0.012 | -0.021 | -0.036 | -0.037 | -0.038 | 0.02 | 0.002 | 0.014 | 0.037
PPOX (UniProt P50336) | -0.044 | 0.532 (active) | 0 | -0.015 | -0.04 | 0.025 | 0.014 | 0 | -0.041 | -0.016 | 0.067 | -0.008 | 0.001 | 0.091 | 0.301 | -0.022 | -0.138 | 0.105 | 0.006 | 0.012
PMS2 (UniProt P54278) | 0.036 | 0.012 | -0.058 | -0.005 | -0.015 | -0.028 | -0.032 | -0.013 | 0.012 | 0.001 | 0.027 | 0.032 | 0.046 | -0.047 | 0.069 | -0.038 | -0.049 | -0.019 | -0.004 | 0.002
PDCD4 (UniProt Q53EL6) | 0 | -0.052 | -0.02 | -0.003 | -0.004 | -0.026 | 0.014 | -0.011 | 0.008 | 0.015 | -0.002 | -0.002 | 0.025 | -0.032 | 0.007 | 0.025 | -0.003 | 0.032 | 0.007 | 0.011
PDIA4 (UniProt P13667) | -0.011 | 0.062 | 0.005 | -0.017 | -0.008 | 0.006 | 0 | 0.04 | 0.007 | -0.001 | 0.006 | -0.008 | -0.016 | 0.011 | 0.001 | -0.01 | 0.021 | -0.038 | 0.011 | 0.007
PRKCA (UniProt P17252) | 0.031 | -0.086 | -0.019 | 0.108 | 0 | 0.044 | -0.088 | -0.037 | 0.044 | 0.005 | 0.015 | 0.366 (active) | -0.012 | 0.069 | 0.032 | -0.015 | -0.094 | -0.002 | 0.033 | -0.045
PRPH isoform 2 (UniProt P41219) | -0.007 | 0.042 | -0.025 | -0.032 | 0.066 | -0.001 | -0.114 | 0.072 | -0.005 | -0.011 | -0.099 | 0.054 | 0.009 | 0.067 | 0.074 | 0.002 | 0.007 | -0.064 | 0.023 | -0.011
PPP2R5C isoform 4 (UniProt Q13362) | 0.025 | -0.048 | -0.054 | -0.012 | -0.009 | 0.044 | -0.01 | 0.046 | 0.08 | 0.002 | 0.023 | -0.011 | -0.089 | -0.05 | -0.032 | -0.003 | 0.095 | 0.05 | 0.012 | 0.001
PTPN2 (UniProt P17706) | 0.028 | 0.119 | -0.005 | 0.006 | 0.019 | -0.045 | -0.033 | 0 | 0.046 | -0.017 | 0.016 | -0.014 | 0.014 | -0.001 | -0.029 | -0.035 | 0.045 | -0.005 | 0.017 | 0.007
POLR2M (UniProt P0CAP2) | 0.075 | -0.053 | 0.014 | 0.034 | -0.013 | 0.027 | -0.045 | -0.182 | -0.002 | 0.026 | -0.011 | 0.014 | -0.018 | -0.042 | -0.001 | -0.014 | -0.046 | -0.055 | -0.008 | 0.007

Source: the supplement of paper PMC10849652
